A word on the inhibition: it is the drop in the measured response relative to a control, in per cent.

Experimental findings from PubChem BioAssay are described below.

Experiment [1] can be described thus: antimalarial activity against Dd2 strain (AID 2302;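 active = growth inhibition above 50% at the single 2 µM test dose, taken to imply half-maximal potency below 2 µM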;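 note: 0% = DMSO untreated growth and 100% = chloroquine plus artemisinin killed control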). The note with it: P. falciparum Dd2 in RBCs, LDH growth readout, 72 h; at 2 µM; active compounds read high.
Experiment [2] can be described thus: HepG2 cytotoxicity, primary screen, cytotoxicity control for P. falciparum antimalarial project, cell-based, ATP luminescence (AID 2303;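 active = inhibition above 50%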;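 note: 0% = DMSO wells and 100% = digitonin-killed cells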). Conditions: HepG2 viability, 24-48 h, at 10 µM, active compounds read high.
Experiment [3] concerns the target L-lactate dehydrogenase (Plasmodium falciparum (isolate CDC / Honduras)) (UniProt Q27743). The experiment in a line: PfLDH activity inhibition – cell lysate, 3D7 strain, counter-screen for P. falciparum growth inhibition project (AID 2304).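 Note: 0% = vehicle and 100% = reference inhibitor.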 The note with it: P. falciparum 3D7 crude extract, LDH APAD/NBT absorbance; at 2 µM; active compounds read high. For orientation: Counterscreens check selectivity or assay interference.

Experiment [4] is described as follows: inhibition of 3D7 malaria parasite growth – strain 3D7 (AID 2306).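 Note: 0% = DMSO wells and 100% = chloroquine plus artemisinin control wells.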 The note with it: P. falciparum 3D7 erythrocytic growth, LDH absorbance, 72 h; at 2 µM; active compounds read high.
In experiment [5] the target is Calcium-dependent protein kinase 1 (Plasmodium falciparum (isolate 3D7)) (UniProt P62344). The experiment in a line: PfCDPK1 kinase inhibitors, biochemical, TCAMS library (AID 1159585; cut-off not given, nearly all actives have IC50 up to about 0.98 µM;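 note: inhibitors leave more ATP so luminescence rises with inhibition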). Conditions: recombinant PfCDPK1, Kinase-Glo ATP depletion luminescence. In general terms: In Kinase-Glo more light means more ATP remaining.
Calcium-dependent protein kinase 1 (Plasmodium falciparum (isolate 3D7)), sequence (P62344 whole entry, looked up): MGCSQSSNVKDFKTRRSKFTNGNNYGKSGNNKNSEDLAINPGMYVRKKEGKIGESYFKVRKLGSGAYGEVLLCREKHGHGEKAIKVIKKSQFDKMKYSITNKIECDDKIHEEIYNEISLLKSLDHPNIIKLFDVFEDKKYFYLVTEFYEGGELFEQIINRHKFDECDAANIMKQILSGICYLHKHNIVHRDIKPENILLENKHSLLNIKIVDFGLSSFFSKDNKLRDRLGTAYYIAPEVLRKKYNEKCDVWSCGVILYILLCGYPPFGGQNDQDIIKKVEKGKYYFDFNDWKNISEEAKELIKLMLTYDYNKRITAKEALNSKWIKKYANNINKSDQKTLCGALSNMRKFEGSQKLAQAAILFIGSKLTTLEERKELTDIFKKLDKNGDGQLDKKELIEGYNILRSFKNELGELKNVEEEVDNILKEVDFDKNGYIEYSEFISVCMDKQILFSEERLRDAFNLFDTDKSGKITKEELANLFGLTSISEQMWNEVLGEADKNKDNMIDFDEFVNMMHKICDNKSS
Experiment [6] has as its target Plasmodium falciparum protein kinase 6 (PK6, PF3D7_1337100) (UniProt Q8IDW1). The experiment is described as follows: PfPK6 kinase inhibitors, biochemical, TCAMS library (AID 1159586). Conditions: recombinant PfPK6, Kinase-Glo ATP depletion luminescence.
The target of experiment [7] is Protein kinase 7 (PK7), Plasmodium falciparum 3D7 (PF3D7_0213400) (UniProt Q7YTF7). The experiment is described as follows: inhibition of Plasmodium PK7 catalytic activity – biochemical, TCAMS antimalarial set, Kinase-Glo luminescence (AID 1159587). The note with it: recombinant PfPK7, Kinase-Glo ATP depletion luminescence.
Protein kinase 7 (PK7), Plasmodium falciparum 3D7 (PF3D7_0213400), sequence (Q7YTF7 1-343): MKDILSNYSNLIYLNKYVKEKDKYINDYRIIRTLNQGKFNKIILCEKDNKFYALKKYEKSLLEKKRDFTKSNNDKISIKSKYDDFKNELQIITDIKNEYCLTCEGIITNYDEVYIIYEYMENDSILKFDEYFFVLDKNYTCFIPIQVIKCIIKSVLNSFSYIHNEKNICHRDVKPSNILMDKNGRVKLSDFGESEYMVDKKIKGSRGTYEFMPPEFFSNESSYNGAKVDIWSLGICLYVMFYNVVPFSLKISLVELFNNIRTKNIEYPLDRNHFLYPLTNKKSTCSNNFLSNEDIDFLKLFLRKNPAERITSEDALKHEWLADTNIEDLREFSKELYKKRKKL
In experiment [8] the target is Calcium-dependent protein kinase 4 (Plasmodium falciparum (isolate 3D7)) (UniProt Q8IBS5). The experiment in a line: PfCDPK4 kinase inhibitors, biochemical, TCAMS library (AID 1159588; cut-off not given, nearly all actives have IC50 up to about 0.91 µM). The note with it: recombinant PfCDPK4, Kinase-Glo ATP depletion luminescence.
Calcium-dependent protein kinase 4 (Plasmodium falciparum (isolate 3D7)), sequence (Q8IBS5 whole entry, looked up): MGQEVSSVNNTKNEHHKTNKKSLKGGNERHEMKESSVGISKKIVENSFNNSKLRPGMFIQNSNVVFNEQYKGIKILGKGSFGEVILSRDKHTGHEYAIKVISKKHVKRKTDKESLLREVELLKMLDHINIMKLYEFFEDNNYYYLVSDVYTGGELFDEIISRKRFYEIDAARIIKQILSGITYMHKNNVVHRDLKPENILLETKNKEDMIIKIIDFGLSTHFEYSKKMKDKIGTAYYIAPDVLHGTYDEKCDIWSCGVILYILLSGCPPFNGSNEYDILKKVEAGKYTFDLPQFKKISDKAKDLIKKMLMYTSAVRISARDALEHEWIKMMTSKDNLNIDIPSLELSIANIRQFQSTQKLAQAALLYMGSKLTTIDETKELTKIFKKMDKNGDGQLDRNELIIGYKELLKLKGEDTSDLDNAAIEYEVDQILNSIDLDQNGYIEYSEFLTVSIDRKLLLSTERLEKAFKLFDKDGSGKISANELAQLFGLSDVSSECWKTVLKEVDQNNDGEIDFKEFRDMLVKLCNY

Structures are written as SMILES. Unmarked numbers belong to inactive results. For some of these results: Measured potencies and affinities stand elsewhere. Active and inactive are the calls of the source. Unless noted, the rule behind the calls is not given here.

L-lactate dehydrogenase (Plasmodium falciparum (isolate CDC / Honduras)), sequence (Q27743 whole entry, looked up): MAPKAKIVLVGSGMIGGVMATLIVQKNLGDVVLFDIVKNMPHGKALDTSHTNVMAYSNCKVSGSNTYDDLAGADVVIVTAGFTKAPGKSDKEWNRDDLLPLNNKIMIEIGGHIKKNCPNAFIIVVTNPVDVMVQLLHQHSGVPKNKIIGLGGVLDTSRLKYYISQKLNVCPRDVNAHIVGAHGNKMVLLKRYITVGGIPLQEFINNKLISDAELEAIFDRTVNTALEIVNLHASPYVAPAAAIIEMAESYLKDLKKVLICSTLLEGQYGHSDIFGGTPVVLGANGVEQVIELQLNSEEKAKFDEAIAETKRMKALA
Plasmodium falciparum protein kinase 6 (PK6, PF3D7_1337100), sequence (Q8IDW1 1-305): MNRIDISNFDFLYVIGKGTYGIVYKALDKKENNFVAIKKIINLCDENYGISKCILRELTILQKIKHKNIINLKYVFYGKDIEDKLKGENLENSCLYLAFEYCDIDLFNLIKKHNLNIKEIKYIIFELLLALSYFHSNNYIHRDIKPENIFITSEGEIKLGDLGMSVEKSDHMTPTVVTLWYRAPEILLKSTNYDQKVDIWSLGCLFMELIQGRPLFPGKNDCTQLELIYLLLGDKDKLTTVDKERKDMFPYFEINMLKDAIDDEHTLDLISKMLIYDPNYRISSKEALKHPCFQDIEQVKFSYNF

For `O=C(Cc1ccccc1)NC(CCN1CCC(N(C2CC2)S(=O)(=O)c2cccc(C(F)(F)F)c2)CC1)c1ccc(Cl)c(Cl)c1` (stereo not given), the growth inhibition in experiment [1] is 27%; in experiment [4] it was 85% (active). For the same compound, the inhibition in experiment [2] was 19%; in experiment [3], 6%. Also, the outcome in experiment [5], in experiment [6], in experiment [7] and in experiment [8] was inactive.

For the compound `CC(C)NCC(O)Cn1c2ccc(Br)cc2c2cc(Br)ccc21` (stereo not given), the growth inhibition in experiment [1] was 100% (active); in experiment [4], 99% (active). Further, the inhibition in experiment [2] was 100% (active); in experiment [3], -1%. Besides, the outcome in experiment [5], in experiment [6], in experiment [7] and in experiment [8] was inactive.

For `O=[N+]([O-])c1ccc(-n2nc(Cc3ccccc3)n(Cc3cccc(F)c3)c2=S)c(C(F)(F)F)c1`, the growth inhibition in experiment [1] was 100% (active); in experiment [4], 101% (active). The inhibition in experiment [2] was 4%; in experiment [3], -3%. Moreover, the outcome in experiment [5], in experiment [6], in experiment [7] and in experiment [8] was inactive.

Consider `Cc1cccc(C(=O)N2CCN(Cc3cccc(NC(=O)c4cccs4)c3)CC2)c1`, for which the growth inhibition in experiment [1] and in experiment [4] was 95% (active) each time. In addition, the inhibition in experiment [2] was 5%; in experiment [3], 0%. For the same compound, the result in experiment [5], in experiment [6], in experiment [7] and in experiment [8] was inactive.

On to `CC(C)(C)C(=O)Nc1c(-c2cc(=O)oc3cc4c(cc23)CCC4)oc2ccccc12`, for which the growth inhibition was 100% (active) in experiment [1] and 101% (active) in experiment [4]. The inhibition is -5% in experiment [2] and 3% in experiment [3]. Also, the result in experiment [5], in experiment [6], in experiment [7] and in experiment [8] was inactive.

In the case of `COc1cc(CN2CCC(N3CCc4cc(NC(=O)c5cc(C)on5)ccc43)C2)ccc1F` (stereo not given), the growth inhibition was 96% (active) in experiment [1] and 91% (active) in experiment [4]. In addition, the inhibition is 1% in experiment [2] and 0% in experiment [3]. In addition, the outcome in experiment [5], in experiment [6], in experiment [7] and in experiment [8] was inactive.

Turning to `CN(C)c1ccc(CN2CCCCC(NC(=O)c3cc(-c4ccccc4Cl)cs3)C2)cc1` (stereo not given), the values for the growth inhibition in experiment [1] and in experiment [4] were 14% and 91% (active), respectively. Further, the inhibition in experiment [2] is 10%; in experiment [3], -3%. The result in experiment [5], in experiment [6], in experiment [7] and in experiment [8] was inactive.

For `COc1cc(Cc2cnc(N)nc2N)ccc1OCc1ccc(-c2csnn2)cc1`, the growth inhibition was -2% in experiment [1] and 97% (active) in experiment [4]. Moreover, the inhibition in experiment [2] was 33%; in experiment [3], -4%. Also, the outcome in experiment [5], in experiment [6], in experiment [7] and in experiment [8] was inactive.

Turning to `CCC[C@@H]([C@@H](CC1CCC(C)CC1)C(=O)N[C@@H](CCCCNC(=O)c1ccccn1)C(=O)Nc1nccs1)N(O)C=O` (stereo not given in full), the growth inhibition in experiment [1] is 79% (active); in experiment [4], 101% (active). Besides, the inhibition in experiment [2] was 25%; in experiment [3] it was -1%. The result in experiment [5], in experiment [6], in experiment [7] and in experiment [8] was inactive.

With `O=C(/C=C/c1cccc2ccccc12)NCCCCCN1CCC(c2c[nH]c3ccccc23)CC1`, the figures for the growth inhibition in experiment [1] and in experiment [4] were 6% and 92% (active), respectively. The inhibition in experiment [2] is 55% (active); in experiment [3], -1%. The outcome in experiment [5], in experiment [6], in experiment [7] and in experiment [8] was inactive.

Consider `CCOc1cc(C(=O)Nc2ccc3nc(N4CCCCC4)cc(C)c3c2)cc(OCC)c1OCC`, for which the growth inhibition in experiment [1] was 2%; in experiment [4], 100% (active). The inhibition is 26% in experiment [2] and -6% in experiment [3]. The outcome in experiment [5], in experiment [6], in experiment [7] and in experiment [8] was inactive.

Consider `O=C(/C=C/C=C/c1ccccc1)NCCCCCN1CCC(c2c[nH]c3ccccc23)CC1`, for which the growth inhibition in experiment [1] was 7%; in experiment [4], 85% (active). In addition, the inhibition in experiment [2] is 28%; in experiment [3], 4%. In addition, the outcome in experiment [5], in experiment [6], in experiment [7] and in experiment [8] was inactive.

Turning to `CC[C@H]1CN2CCc3c([nH]c4ccccc34)[C@@H]2C[C@@H]1CC1c2cc(OC)c(OC)cc2CCN1C` (stereo not given in full), the growth inhibition in experiment [1] was 45%; in experiment [4], 85% (active). Besides, the inhibition in experiment [2] is 31%; in experiment [3] it was 5%. In addition, the result in experiment [5], in experiment [6], in experiment [7] and in experiment [8] was inactive.

For `Cc1cc(N(CCCN(C)C)Cc2cc(F)cc(F)c2)nc(Nc2ccc(Cl)cc2)n1`, the results for the growth inhibition in experiment [1] and in experiment [4] were 97% (active) and 99% (active), respectively. Further, the inhibition in experiment [2] is 37%; in experiment [3], -2%. The outcome in experiment [5], in experiment [6], in experiment [7] and in experiment [8] was inactive.

For the compound `Cc1cccc2[nH]c(-c3ccc(-c4ccc(NC(=O)NCc5ccccc5)cc4)s3)nc12`, the growth inhibition was 8% in experiment [1] and 93% (active) in experiment [4]. The inhibition is 79% (active) in experiment [2] and 5% in experiment [3]. Further, the result in experiment [5], in experiment [6], in experiment [7] and in experiment [8] was inactive.

With `FC(F)(F)CNc1nc(Nc2ccc3ncccc3c2)nc2[nH]ccc12`, the growth inhibition in experiment [1] was 83% (active); in experiment [4] it was 87% (active). Moreover, the inhibition in experiment [2] was 37%; in experiment [3], 0%. Further, the outcome in experiment [5], in experiment [6], in experiment [7] and in experiment [8] was inactive.

Turning to `NCc1cccc(-c2ccccc2CNC2CCN(Cc3ccccc3)CC2)c1`, the growth inhibition was 4% in experiment [1] and 94% (active) in experiment [4]. The inhibition in experiment [2] was -3%; in experiment [3], -2%. The outcome in experiment [5], in experiment [6], in experiment [7] and in experiment [8] was inactive.

With `CN1CCN(c2ccnc3ccc(NC(=O)Cc4ccc(-c5ccncc5)c5ccccc45)cc23)CC1`, the growth inhibition is 101% (active) in experiment [1] and 103% (active) in experiment [4]. The inhibition was 32% in experiment [2] and 3% in experiment [3]. Also, the result in experiment [5], in experiment [6], in experiment [7] and in experiment [8] was inactive.

In the case of `Cc1cc(NC(=O)NCCN2CCC(NS(=O)(=O)c3ccccc3Cl)C2)c2ccccc2n1` (stereo not given), the growth inhibition was 43% in experiment [1] and 97% (active) in experiment [4]. For the same compound, the figures for the inhibition in experiment [2] and in experiment [3] were 1% and -5%, respectively. For the same compound, the outcome in experiment [5], in experiment [6], in experiment [7] and in experiment [8] was inactive.

For the compound `COC(=O)c1cccc(CNCc2ccc(-c3ccc(-c4nc5ccc(F)cc5[nH]4)s3)cc2)c1`, the growth inhibition in experiment [1] is 82% (active); in experiment [4], 101% (active). Also, the inhibition is 4% in experiment [2] and 7% in experiment [3]. Moreover, the result in experiment [5], in experiment [6], in experiment [7] and in experiment [8] was inactive.
